Results: the supplement of paper PMC8728848
This is one part of a sample in which the strongest signals are shown more often than they occur.

How the values were obtained:
Test in all cases: glycan array binding signal (z-score within array); higher = stronger binding
Settings in all cases: glycan notation: IUPAC condensed, linker removed
[1] = target: GlcNAc(b1-2)[GlcNAc(b1-4)]Man(a1-3)[GlcNAc(b1-4)][GlcNAc(b1-2)Man(a1-6)]Man(b1-4)GlcNAc(b1-4)GlcNAc
Summary of the method: (§1)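 Columns mapping to the same glycan were averaged after glycan names were converted to IUPAC-condensed notation. The data come from 3228 arrays in the Consortium for Functional Glycomics database, limited to those with an available protein sequence. Binding is reported as a within-array Z-score averaged across arrays of one protein sequence and across linkers.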

GlcNAc(b1-3)Gal(b1-4)Glc = target: GlcNAc(b1-3)Gal(b1-4)Glc
Summary of the method: as §1

Kdn(a2-3)Gal(b1-4)GlcNAc = target: Kdn(a2-3)Gal(b1-4)GlcNAc
Summary of the method: as §1

[2] = target: Man(a1-3)[Man(a1-6)]Man(a1-6)[Man(a1-3)]Man(b1-4)GlcNAc(b1-4)GlcNAc
Summary of the method: as §1

[3] = target: Neu5Ac(a2-3)Gal(b1-4)GlcNAc
Summary of the method: as §1

Neu5Ac(a2-6)Gal(b1-4)Glc = target: Neu5Ac(a2-6)Gal(b1-4)Glc
Summary of the method: as §1

[4] = target: Neu5Ac(a2-6)Gal(b1-4)GlcNAc(b1-2)Man(a1-3)[Neu5Ac(a2-3)Gal(b1-4)GlcNAc(b1-2)Man(a1-6)]Man(b1-4)GlcNAc(b1-4)GlcNAc
Summary of the method: as §1

[5] = target: Neu5Ac(a2-6)Gal(b1-4)GlcNAc(b1-2)Man(a1-6)Man(b1-4)GlcNAc(b1-4)GlcNAc
Summary of the method: as §1

[6] = target: Neu5Ac(a2-6)Gal(b1-4)GlcNAc(b1-6)GalNAc
Summary of the method: as §1

[7] = target: Neu5Ac(a2-8)Neu5Ac(a2-3)Gal(b1-3)GalNAc(b1-4)[Neu5Ac(a2-3)]Gal(b1-4)Glc
Summary of the method: as §1

[8] = target: Neu5Ac(a2-8)Neu5Ac(a2-3)Gal(b1-3)GalNAc(b1-4)[Neu5Ac(a2-8)Neu5Ac(a2-3)]Gal(b1-4)Glc
Summary of the method: as §1

[9] = target: Neu5Ac(a2-8)Neu5Ac(a2-3)[GalNAc(b1-4)]Gal(b1-4)Glc
Summary of the method: as §1

[10] = target: Neu5Gc(a2-3)Gal(b1-4)GlcNAc
Summary of the method: as §1

[11] = target: Neu5Gc(a2-3)Gal(b1-4)GlcNAc(b1-3)Gal(b1-4)GlcNAc(b1-2)Man(a1-3)[Neu5Gc(a2-3)Gal(b1-4)GlcNAc(b1-3)Gal(b1-4)GlcNAc(b1-2)Man(a1-6)]Man(b1-4)GlcNAc(b1-4)GlcNAc
Summary of the method: as §1

[12] = target: Neu5Gc(a2-3)Gal(b1-4)[Fuc(a1-3)]GlcNAc
Summary of the method: as §1

B1: PX14343B-bfa-546-20-546 (Bacteroides fragilis) (protein)
chain: CDLERYPLTDLSEETFWNSESNAELALTSLYRGSLTDGVEYNPSDWWSYHGMIMMEHLSDNAFDRRGENNPFFKISSGNLTADNAFIKRYWETSYKRIGYCNRFLVGIQNSSESEKKTRMIAEARFLRATQYFYLASYFKNVPLVENVLTGEEANNVTKTSQADILKWCVTEFTAAAADLPRFSAIPAGEAGRACKQAALAFLGRTCMLQKDWKSGAKAFHDIMELGDNAINANYQELFYPSTGTSNKENIFYIQYLENYLGTGLPQHALSAKDGGWSLVNPAADLYESYEFKDGTPFSYDDPRYDPSNLGKDRDPRLDYTIYYNGAIFMGTEYKMSPDYSAAKKEKLDYTSEASRTGFMMRKYFEESTPINDVQSANGLTPVIRYAEVLLGYLECLVEDNQTITQGILDETINAVRGRASVNMPPVTEVTPAKLREIVRHERRIELAMEGIRYWDIMRWGIAHEVLSQKIWGAPYPGSTQYATTTKEVDPTGNYRWYVGKRAFRNPTDYTWPIPQSEQNINPNLRD
glycan array binding signal (z-score) [1]: -0.124
glycan array binding signal (z-score) (GlcNAc(b1-3)Gal(b1-4)Glc): -0.13
glycan array binding signal (z-score) (Kdn(a2-3)Gal(b1-4)GlcNAc): -0.123
glycan array binding signal (z-score) [2]: -0.104
glycan array binding signal (z-score) [3]: -0.121
glycan array binding signal (z-score) (Neu5Ac(a2-6)Gal(b1-4)Glc): -0.122
glycan array binding signal (z-score) [4]: -0.127
glycan array binding signal (z-score) [5]: -0.119
glycan array binding signal (z-score) [6]: -0.123
glycan array binding signal (z-score) [7]: -0.129
glycan array binding signal (z-score) [8]: -0.12
glycan array binding signal (z-score) [9]: -0.131
glycan array binding signal (z-score) [10]: -0.122
glycan array binding signal (z-score) [11]: -0.129
glycan array binding signal (z-score) [12]: -0.113
